Screening results from PubChem.
tim23-1 inh = tim23-1 yeast growth inhibition; S. cerevisiae tim23-1 growth, BacTiter-Glo luminescence, 24 h; inhibition, % at 20 µM; hit rate 1.3% among 330,000;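 active = growth inhibition of the mutant yeast at or above 50%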;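 note: temperature-sensitive mutant grown at 25 °C; plate controls were DMSO-treated mutant yeast for no effect and medium wells lacking yeast for full effect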
TIM10 inh = TIM10 yeast growth inhibition; inhibition, % at 10 µM; S. cerevisiae TIM10 strain growth, BacTiter-Glo luminescence, 24 h; hit rate 1.4% among 330,000;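 active = inhibition of 40% or more at the single tested concentration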;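 note: wild-type TIM10 isogenic control strain grown at permissive 25 °C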
tim10-1 inh = inhibits growth of tim10-1 mutant yeast; S. cerevisiae tim10-1 ts strain growth, BacTiter-Glo, 24 h; inhibition, % at 20 µM; hit rate 2.2% among 330,000;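 active = inhibition of at least 40%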;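 note: mutant grown at 25 °C; 0% = DMSO wells with yeast and 100% = wells holding no yeast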
Yeast superoxide = caloric restriction mimetics inhibiting age-related superoxide in yeast | S. cerevisiae aged cells, superoxide DHE fluorescence; active compounds read low | superoxide response (% of plate mean), % at 10 µM | hit rate 0.18% among 330,000 | AID 2690;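 active = superoxide response under a set limit, about three screen SD below normal, cut at about 65% in these data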;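 note: yeast aged for seven days with compound at 30 °C before DHE staining; 100% = average MFI of all compound-treated wells on the plate with controls excluded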
NLRP3 yeast inh = NALP3 inhibition in yeast. hit rate 0.39% among 330,000. Yeast reconstituted NLRP3/ASC/caspase-1, beta-gal luminescence, 24 h. AID 2825. inhibition, % at 10 µM;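 active = inhibition of 50% or more; inactive = inhibition below 50%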;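 note: plate controls were induced DMSO wells for no effect and uninduced yeast grown without galactose for full effect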
tim10-1 confirm = tim10-1 yeast growth inhibition, confirmed | shares compounds with tim10-1 inh | S. cerevisiae tim10-1 ts strain growth, BacTiter-Glo, 24 h | inhibition, % at 20 µM | hit rate 56% among 7,400 | AID 463213;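 active = inhibition of yeast growth at or above a set limit in either of two repeat tests at 20 µM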;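 note: tim10-1 mutant grown at permissive 25 °C to find synthetic lethal compounds; 0% = DMSO yeast wells and 100% = medium wells without yeast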
* hit, by the source's call; · = no result given. This is a sample that favours compounds with a hit; in the whole collection about 3.8% have one here.

SMILES	tim23-1 inh	TIM10 inh	tim10-1 inh	Yeast superoxide	NLRP3 yeast inh	tim10-1 confirm
CCN(C(=O)CSc1nnc(C(C)N(C)C)n1-c1ccc(F)cc1)C1CCS(=O)(=O)C1 (stereo unspecified)	-3	-8	-5	87	18	·
O=C(CNC(=O)c1ccc(Br)o1)NCC1COc2ccccc2O1 (stereo unspecified)	15	4	14	97	-2	·
CN(C)c1nc(OCCNC(=O)Nc2ccccc2)nc(N2CCCCC2)n1	21	16	40*	105	1	18
C#CCOCCOCCOCCNc1nc(N2CCN(C(=O)[C@H](CCCCN)n3cc(CC(C)O)nn3)CC2)nc(N2CCN(C(=O)[C@H](CCCCN)n3cc(CC(C)O)nn3)CC2)n1 (stereo partly specified)	0	5	7	96	0	·
Cc1cc(C)n2nc(CC#N)c(C#N)c2n1	9	6	0	93	22	·
CCC(CC)N=C1NS(=O)(=O)c2cc([N+](=O)[O-])ccc21	13	3	9	99	27	·
COc1ccc(-c2cnn3c4c(c(C)nc23)CCN4C(C)C)cc1OC	-2	15	43*	107	13	25
CC(Sc1nc(N)cc(=O)[nH]1)C(=O)NCC(=O)Nc1ccc(F)c(F)c1F (stereo unspecified)	-9	-2	-9	94	11	·
CC(C)c1ccc(NC(=O)[C@@H]2CCC(=O)N2C2OC(=O)c3ccccc32)cc1 (stereo partly specified)	-5	5	14	104	14	·
COc1ccc(CC(=O)Nc2nc(-c3cc(OC)ccc3OC)cs2)cc1	42	10	43*	95	20	35*
CCOC(=O)c1ccc(N2C(=O)CC(C(=O)OC)=C2C)cc1	11	-6	54*	106	10	38*
O=C1C(Cl)=C(N2CCN(Cc3ccccc3)CC2)C(=O)N1Cc1ccccc1	26	28	44*	100	16	14
CS(=O)(=O)N(CC(=O)Nc1ccc(S(=O)(=O)N2CCOCC2)cc1)c1cccc(F)c1	8	-7	-3	99	10	·
COc1ccc(S(=O)(=O)NCC2CCC(C(=O)NCC(OC)OC)CC2)cc1 (stereo unspecified)	-4	-7	-3	99	-9	·
CC1(NC(=O)N2CCCCC2)CCS(=O)(=O)C1 (stereo unspecified)	1	9	10	109	8	·
Clc1ccc(-c2nnc3sc(-c4ccc(Br)o4)nn23)c(Cl)c1	-5	1	-3	105	19	·
Cc1nn(-c2ccccc2)c2c1C(O)n1c(nc3ccccc31)S2 (stereo unspecified)	38	25	41*	87	14	-5
CCN(CC(=O)NCc1cccs1)C(=O)c1ccc(-c2ccc(F)cc2)o1	25	11	6	92	9	·
COCCNC(=S)N/N=C(\C)c1cc2ccccc2o1	36	35	41*	122	14	15
CCc1ccc(NC(=O)C/C(C)=N/NC(=O)COc2ccc(C)cc2Br)cc1	47	5	45*	113	16	22
CCSC(=O)CCCCCCCCCCCO	26	15	40*	92	49	36*
Cc1ccc(CCNC(=O)c2cccc(NC3=NC4CS(=O)(=O)CC4S3)c2)cc1 (stereo unspecified)	6	5	7	95	-2	·
COc1ccc(C(=O)Nc2ccc(O)c3ccccc23)cc1	18	-20	15	104	4	·
O=C(Nc1nccs1)c1nc(-c2ccccc2)n(-c2ccccc2)n1	11	8	1	103	-6	·
CCc1ccc(C(=O)COc2ccc(NC(C)=O)cc2)cc1	21	5	19	113	31	·
SMILES	tim23-1 inh	TIM10 inh	tim10-1 inh	Yeast superoxide	NLRP3 yeast inh	tim10-1 confirm
Cc1nc2ccccc2nc1OCc1ccc([N+](=O)[O-])cc1	-4	0	4	91	9	·
CCCn1c(-c2cccs2)nc2ccccc21	38	15	41*	102	14	0
Cc1cc(/C=N/n2cnnc2)c(C)n1-c1ccc(OCc2ccccc2F)cc1	36	39	46*	130	10	-3
C=C1CCC[C@]2(C)C[C@H]3OC(=O)C(CN(C)CC(OC)OC)[C@H]3CC12 (stereo partly specified)	25	15	42*	107	-15	41*
O=C(Cc1cn(Cc2cccc(Cl)c2)c2ccccc12)N1CCCCCC1	20	-6	-3	98	19	·
CCN1CCN(c2ncnc3sc(C)c(-c4ccccc4)c23)CC1	0	10	12	102	19	·
Cc1ccc(C)c(OC(=O)c2cccc(S(=O)(=O)N3CCN(C)CC3)c2)c1	34	25	42*	103	14	18
COc1ccc(Cl)cc1NC(=O)NCc1ccco1	23	11	35	101	-7	·
CC(C)CCN1C(=O)c2ccc(C(=O)NCc3ccccn3)cc2C1=O	18	3	10	103	-5	·
CCc1nnc(NC(=O)CN2C(=O)NC3(CC(C)CC(C)(C)C3)C2=O)s1 (stereo unspecified)	-6	12	2	100	4	·
COc1ccccc1N1CCN(C2CC(=O)N(c3cccc(Br)c3)C2=O)CC1 (stereo unspecified)	27	11	49*	91	18	36*
Cc1cc(NC(=O)Cn2cnc3sccc3c2=O)no1	0	-1	-16	108	-1	·
Cc1ccc(C(=O)Nc2ccc(-c3csc(C)n3)cc2)cc1	-14	23	-8	97	21	·
COc1ccc(N2C(=O)[C@@H]3C(c4cccnc4)=NO[C@@H]3C2=O)cc1	-5	3	-6	95	20	·
CCc1cc2c(NCc3ccccc3)nc(C)nc2s1	43	24	48*	109	-11	24
Cc1c(C(=O)NCc2ccccc2CN2CCCC2)oc2ccc(F)cc12	6	12	-6	106	37	·
COc1ccc(S(=O)(=O)N2CCOCC2)cc1NC(=O)/C=C/c1ccc(F)cc1	19	3	4	·	21	·
Cc1sc2ncnc(SCC(=O)N3CCC(c4noc5ccc(F)cc45)CC3)c2c1C	-34	6	50*	106	8	3
Cc1ccc(N=Nc2c(N)[nH]n3c(=O)cc(-c4ccccc4)nc23)cc1	34	11	50*	118	25	27
CC(=O)OCn1ncc(N2CCOCC2)c(Br)c1=O	-1	4	1	96	11	·
COc1ccc(OC)c2sc(N3CCN(C(=O)c4ccc5ncsc5c4)CC3)nc12	29	21	50*	107	21	21
CCN(CC)S(=O)(=O)c1ccc(C(=O)NC2=C(C(=O)OC)SCC2)cc1	26	23	42*	112	-21	31
Cc1cccc(Cc2cnc(N3C(=N)SC(c4ccccc4)C3=O)s2)c1 (stereo unspecified)	29	30	44*	87	5	30*
CN(C(=O)c1ccccc1C(=O)OCC(=O)Nc1ccc(OC(F)F)cc1)c1ccccc1	30	9	43*	98	22	24
